Unmarked numbers belong to inactive results. Inconclusive results are not listed. Where a call stands in place of a potency, no number is given. The source made the active and inactive calls. Unless noted, calls come from the whole dose curve.
What was measured:
[1] = Nuclear factor erythroid 2-related factor 2/antioxidant responsive element (Nrf2/ARE) small molecule agonists: qHTS cell viability counter screen in human keratinocytes (AID 1919968; active = well fitted curve in the direction sought with a large enough effect in the repeat runs; an effect the other way counts as inactive or inconclusive; note: nearly all actives have a fitted effect of over 55% in size)
Summary of the method: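 KeratinoSens cells (HaCaT keratinocytes stably carrying an ARE-luciferase reporter) were seeded at 1,500 cells/well and rested 5 h at 37 C/5% CO2. They were then exposed to compounds in DMSO for 23 h. Viability was read by CellTiter-Fluor fluorescence after 1 h.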

[2] = Nuclear factor erythroid 2-related factor 2/antioxidant responsive element (Nrf2/ARE) small molecule agonists: luciferase reporter gene qHTS assay in human keratinocytes (AID 1919969); note: nearly all actives have a fitted effect of over 35% in size; note: potency is the fitted concentration of half-maximal effect
[3] = target: Gonadotropin-releasing hormone receptor (Homo sapiens) (UniProt P30968); assay: Human gonadotropin-releasing hormone receptor (GnRHR) small molecule agonists, calcium flux assay in GnRHR-HEK293 cells (AID 1920063); note: nearly all actives have a fitted effect of over 35% in size
Gonadotropin-releasing hormone receptor (Homo sapiens), sequence (P30968 whole entry, looked up): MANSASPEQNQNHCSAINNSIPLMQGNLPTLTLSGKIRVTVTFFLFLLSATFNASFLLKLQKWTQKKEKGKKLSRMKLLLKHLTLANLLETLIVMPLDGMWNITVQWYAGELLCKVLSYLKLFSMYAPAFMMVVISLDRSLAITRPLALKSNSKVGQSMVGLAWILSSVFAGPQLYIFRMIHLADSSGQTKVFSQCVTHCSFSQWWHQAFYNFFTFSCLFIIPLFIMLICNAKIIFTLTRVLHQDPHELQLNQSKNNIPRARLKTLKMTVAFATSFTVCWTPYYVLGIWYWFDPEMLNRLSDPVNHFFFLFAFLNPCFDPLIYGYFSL
Summary of the method: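 HEK293 cells stably expressing human GnRHR were plated 18 h at 37 °C, loaded with calcium dye 1 h at 37 °C, then given compound in agonist mode; fluorescence (Ex/Em 480/540) read kinetically for 3 min at 1 s intervals.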

[4] = target: KiSS-1 receptor (Homo sapiens) (UniProt Q969F8); assay: Human kisspeptin (KISS1R) small molecule agonists, calcium flux assay in KISS1R-HEK293 cells (AID 1920064; active = well fitted curve in the direction sought with a large enough effect in the repeat runs; an effect the other way counts as inactive or inconclusive)
KiSS-1 receptor (Homo sapiens), sequence (Q969F8 whole entry, looked up): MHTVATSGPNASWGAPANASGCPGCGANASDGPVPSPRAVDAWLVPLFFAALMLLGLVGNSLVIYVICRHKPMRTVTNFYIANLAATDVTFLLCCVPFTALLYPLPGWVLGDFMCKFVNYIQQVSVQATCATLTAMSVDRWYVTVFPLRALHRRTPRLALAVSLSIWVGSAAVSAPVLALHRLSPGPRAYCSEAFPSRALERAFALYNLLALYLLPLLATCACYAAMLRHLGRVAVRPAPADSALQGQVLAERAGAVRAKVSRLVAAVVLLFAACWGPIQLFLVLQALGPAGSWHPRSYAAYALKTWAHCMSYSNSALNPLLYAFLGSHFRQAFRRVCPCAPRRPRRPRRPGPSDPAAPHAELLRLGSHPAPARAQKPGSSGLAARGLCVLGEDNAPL
Summary of the method: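 HEK293 cells stably expressing human KISS1R were plated 18 h at 37 °C, loaded with calcium dye for 1 h at 37 °C, then given compound by pin tool. Fluorescence (Ex/Em 480/540) was read kinetically for 3 min.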

[5] = G protein-coupled receptor (GPCR) small molecule agonists, calcium flux assay: HEK293 wild type cell line counter screen (AID 1920065)
Summary of the method: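 Cells were plated and cultured 18 h at 37 C/5% CO2, then loaded with calcium dye for 1 h at 37 C. Compounds in DMSO were pin-transferred in agonist mode, and fluorescence (Ex/Em 480/540) was read kinetically for 3 min at 1 s intervals.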

[6] = p53 small molecule agonists, cell-based qHTS assay with human liver microsomes (AID 1963577);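 note: p53 response element beta-lactamase reporter cells with liver microsomes plus NADPH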
Summary of the method: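 p53RE-bla cells; 5 h settle, 37 C/5% CO2; cpd + HLM 0.5 mg/mL + NADPH 0.5 mg/mL (final); 16 h 37 C; LiveBLAzer 2 h RT dark; fluorescence readout.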

[7] = p53 small molecule agonists, cell-based qHTS assay with rat liver microsomes (AID 1963578)
Summary of the method: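 Rat liver microsome activation: microsomes 0.5 mg/mL, NADPH 0.5 mg/mL final; p53RE-bla cells, 16 h 37 C; LiveBLAzer readout, 2 h RT dark.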

[8] = p53 small molecule agonists, cell-based qHTS assay with human liver microsomes: qHTS cell viability counter screen (AID 1963579); note: nearly all actives have a fitted effect of over 45% in size; note: potency is the fitted concentration of half-maximal effect
Summary of the method: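 Luminescent CellTiter-Glo read-out, 30 min at room temperature, gauged cytotoxicity in p53RE-bla cells exposed 16 h at 37 C to DMSO-dissolved compounds with metabolic activation by human liver microsomes and NADPH, each 0.5 mg/mL final.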

[9] = p53 small molecule agonists, cell-based qHTS assay with rat liver microsomes: qHTS cell viability counter screen (AID 1963580); note: nearly all actives have a fitted effect of over 45% in size
Summary of the method: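 p53RE-bla HCT-116 cells (4,000/well) rested 5 h at 37 C, then given Tox21 compounds in DMSO with rat liver microsomes (0.5 mg/mL final) plus NADPH (0.5 mg/mL final) for 16 h at 37 C. Viability read by CellTiter-Glo luminescence after 30 min at room temperature.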

[10] = p53 small molecule agonists, cell-based qHTS assay: qHTS cell viability counter screen (AID 1963581); note: nearly all actives have a fitted effect of over 45% in size
Summary of the method: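 p53RE-bla HCT-116 cells were exposed to compounds for 16 h at 37 C; after the beta-lactamase FRET read in the same wells, CellTiter-Glo was added and luminescence (intracellular ATP) read after 30 min at room temperature.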

[11] = p53 small molecule agonists, cell-based qHTS assay (AID 1963582; active = well fitted activation curve with a large enough effect in the signal ratio in the repeat runs, not every such curve was filed as active; the % refers to the signal ratio; note: potency is the fitted concentration of half-maximal effect)
Summary of the method: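 p53RE-bla beta-lactamase reporter cells rested 5 h at 37 C/5% CO2, then received compounds in DMSO by pin transfer and were incubated 16 h at 37 C. LiveBLAzer B/G FRET substrate was loaded for 2 h at room temperature before fluorescence reading.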

[12] = target: 5-hydroxytryptamine receptor 2A (Homo sapiens) (UniProt P28223); assay: 5-hydroxytryptamine receptor 2A (HTR2A) small molecule antagonists, cell-based qHTS assay (AID 1963586); note: nearly all actives have a fitted effect of over 45% in size
5-hydroxytryptamine receptor 2A (Homo sapiens), sequence (P28223 whole entry, looked up): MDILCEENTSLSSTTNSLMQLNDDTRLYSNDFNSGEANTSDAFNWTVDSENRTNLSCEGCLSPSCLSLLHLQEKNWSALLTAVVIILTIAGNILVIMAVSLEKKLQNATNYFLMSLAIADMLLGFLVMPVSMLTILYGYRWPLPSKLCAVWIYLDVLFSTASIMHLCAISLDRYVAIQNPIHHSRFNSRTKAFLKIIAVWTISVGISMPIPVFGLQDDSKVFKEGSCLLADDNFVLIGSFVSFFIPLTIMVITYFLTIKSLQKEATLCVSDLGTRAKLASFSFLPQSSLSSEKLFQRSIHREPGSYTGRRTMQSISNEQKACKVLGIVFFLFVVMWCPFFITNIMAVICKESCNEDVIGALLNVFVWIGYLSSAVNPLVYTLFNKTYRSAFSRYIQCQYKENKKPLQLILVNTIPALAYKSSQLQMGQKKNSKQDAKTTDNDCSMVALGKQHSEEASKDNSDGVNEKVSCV
Summary of the method: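 Antagonist-mode intracellular calcium assay: DOI (4 nM) added after 5 min compound pre-incubation at room temperature to dye-loaded HTR2A-CHO cells. Fluorescence followed for 3 min, sampled every second.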

[13] = target: 5-hydroxytryptamine receptor 2A (Homo sapiens) (UniProt P28223); assay: 5-hydroxytryptamine receptor 2A (HTR2A) small molecule agonists, cell-based qHTS assay (AID 1963587); note: nearly all actives have a fitted effect of over 30% in size
Summary of the method: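 HTR2A-CHO cells, plated 18 h at 37 C/5% CO2, dye-loaded 1 h at 37 C; compounds in DMSO added by pin tool (agonist mode). Intracellular calcium flux read as kinetic fluorescence on FDSS over 2 min at 1 s intervals.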

[14] = target: Muscarinic acetylcholine receptor M1 (Homo sapiens) (UniProt P11229); assay: Cholinergic receptor muscarinic 1 (CHRM1) small molecule agonists, cell-based qHTS assay (AID 1963589); note: nearly all actives have a fitted effect of over 35% in size
Muscarinic acetylcholine receptor M1 (Homo sapiens), sequence (P11229 whole entry, looked up): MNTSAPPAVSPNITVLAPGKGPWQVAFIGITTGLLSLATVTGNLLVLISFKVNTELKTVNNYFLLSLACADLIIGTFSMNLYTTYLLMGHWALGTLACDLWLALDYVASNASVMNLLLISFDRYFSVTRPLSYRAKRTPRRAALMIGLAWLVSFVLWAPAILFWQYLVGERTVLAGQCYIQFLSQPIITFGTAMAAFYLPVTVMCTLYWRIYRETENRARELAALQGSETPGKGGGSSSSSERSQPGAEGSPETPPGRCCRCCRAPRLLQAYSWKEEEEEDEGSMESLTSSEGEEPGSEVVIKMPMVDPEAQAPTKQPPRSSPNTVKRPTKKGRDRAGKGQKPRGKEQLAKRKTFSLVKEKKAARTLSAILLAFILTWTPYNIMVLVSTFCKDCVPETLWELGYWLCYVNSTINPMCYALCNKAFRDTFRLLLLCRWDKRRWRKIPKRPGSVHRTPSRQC
Summary of the method: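 CHO cells stably expressing human CHRM1, seeded 18 h at 37 C/5% CO2, dye-loaded 1 h at 37 C, then given compound in agonist mode; intracellular calcium fluorescence read kinetically at 1 s intervals. Fifteen concentrations, three independent runs.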

[15] = cAMP Responsive Elements (CRE) small molecule agonists, cell-based qHTS assay (AID 1963590)
Summary of the method: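 CRE-bla HEK 293T cells in DMEM with 10% dialyzed FBS, NEAA, pyruvate and 25 mM HEPES were plated 18 h at 37 C/5% CO2, then exposed to compounds in DMSO for 3 h before LiveBLAzer B/G FRET substrate addition.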

[16] = cAMP Responsive Elements (CRE) small molecule antagonists, cell-based qHTS assay (AID 1963591; active = well fitted inhibition curve with a large enough effect in the signal ratio in the repeat runs, not every such curve was filed as active; the % refers to the signal ratio)
Summary of the method: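 CRE-bla HEK293T cells were plated 18 h at 37 °C/5% CO2, pinned with compound in DMSO, then stimulated with NKH477 at 0.25 uM final for 3 h. LiveBLAzer B/G FRET substrate was added and plates incubated 2 h at room temperature.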

[17] = target: Beta-2 adrenergic receptor (Homo sapiens) (UniProt P07550); assay: Adrenergic beta2 receptor (ADRB2) small molecule antagonists, cell-based qHTS assay (AID 1963592); note: nearly all actives have a fitted effect of over 50% in size; note: potency is the fitted concentration of half-maximal effect
Beta-2 adrenergic receptor (Homo sapiens), sequence (P07550 whole entry, looked up): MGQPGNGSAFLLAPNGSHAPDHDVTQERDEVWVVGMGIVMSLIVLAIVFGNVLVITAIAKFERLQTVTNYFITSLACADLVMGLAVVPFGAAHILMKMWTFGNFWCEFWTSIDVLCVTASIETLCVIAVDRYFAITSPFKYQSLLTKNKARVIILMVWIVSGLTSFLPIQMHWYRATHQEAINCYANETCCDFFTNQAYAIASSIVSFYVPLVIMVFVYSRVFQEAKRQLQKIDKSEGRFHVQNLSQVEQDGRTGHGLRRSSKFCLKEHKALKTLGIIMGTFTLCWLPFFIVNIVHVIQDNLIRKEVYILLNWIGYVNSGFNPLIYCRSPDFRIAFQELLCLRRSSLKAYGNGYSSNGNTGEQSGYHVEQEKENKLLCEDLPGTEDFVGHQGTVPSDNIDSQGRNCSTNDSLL
Summary of the method: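 Cells (CHO, stable ADRB2 overexpression) incubated 18-20hr at 37C; compounds added from DMSO; agonist mix (1nM isoproterenol, 100uM IBMX, 25uM Ro-20-1724) added; 0.5hr RT; d2-cAMP and anti-cAMP-cryptate added; 1hr RT; 665/615 nm read.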

[18] = target: D(2) dopamine receptor (Homo sapiens) (UniProt P14416); assay: Dopamine D2 receptor (DRD2) small molecule agonists, cell-based qHTS assay (AID 1963594); note: nearly all actives have a fitted effect of over 35% in size
D(2) dopamine receptor (Homo sapiens), sequence (P14416 whole entry, looked up): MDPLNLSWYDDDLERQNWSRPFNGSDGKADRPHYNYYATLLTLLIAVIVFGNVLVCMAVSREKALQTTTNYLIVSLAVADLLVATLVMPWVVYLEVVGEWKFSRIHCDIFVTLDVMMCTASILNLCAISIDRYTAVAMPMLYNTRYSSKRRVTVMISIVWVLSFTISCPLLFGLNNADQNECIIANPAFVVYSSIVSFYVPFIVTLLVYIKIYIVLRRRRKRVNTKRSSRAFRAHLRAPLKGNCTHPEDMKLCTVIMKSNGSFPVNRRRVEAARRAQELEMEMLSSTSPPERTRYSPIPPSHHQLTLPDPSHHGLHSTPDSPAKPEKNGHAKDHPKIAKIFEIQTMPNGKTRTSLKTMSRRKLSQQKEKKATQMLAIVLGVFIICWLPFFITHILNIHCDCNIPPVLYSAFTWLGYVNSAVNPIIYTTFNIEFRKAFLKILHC
Summary of the method: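 HEK293 cells stably expressing DRD2 were cultured 24 h at 37 C, then given Ro20-1724 (0.1 mM final) and compounds for 10 min at room temperature. NKH477 (200nM) was then added for 30 min. cAMP was read by HTRF.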

[19] = target: D(2) dopamine receptor (Homo sapiens) (UniProt P14416); assay: Dopamine D2 receptor (DRD2) small molecule antagonists, cell-based qHTS assay (AID 1963595; active = well fitted inhibition curve with a large enough effect in the signal ratio in the repeat runs, with a control signal flat; the % refers to the signal ratio)
Summary of the method: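 Stable D2 receptor HEK293 line, 24 h after seeding. Compound preincubated 10 min, then quinpirole (12 nM) with forskolin analogue NKH477 (200 nM), 30 min, room temperature. Detection by time-resolved FRET of cAMP.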

[20] = target: Muscarinic acetylcholine receptor M1 (Homo sapiens) (UniProt P11229); assay: Cholinergic receptor muscarinic 1 (CHRM1) small molecule antagonists, cell-based qHTS assay (AID 1963588); note: nearly all actives have a fitted effect of over 40% in size
Summary of the method: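 CHRM1-CHO calcium-flux assay, antagonist mode. Cells were seeded 18 h, dye-loaded 1 h at 37 C and given compound for 5 min at RT, then acetylcholine was added at 50nM. FDSS fluorescence was read 3 min; 15 concentrations, three runs.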

Compound	Potency [1]	Potency [2]	Potency [3]	outcome [4]	outcome [5]	Potency [6]	Potency [7]	Potency [8]	Potency [9]	Potency [10]	Potency [11]	Potency [12]	Potency [13]	Potency [14]	Potency [15]	Potency [16]	Potency [17]	Potency [18]	Potency [19]	Potency [20]
C=COCCCCO	inactive	inactive	inactive	inactive	inactive	inactive	inactive	inactive	inactive	inactive	inactive	inactive	inactive	inactive	inactive	inactive	inactive	inactive	inactive	–
CC(CC(C#N)(c1ccccc1)C(C)C)N(C)C (stereo not drawn)	inactive	inactive	inactive	inactive	inactive	inactive	inactive	inactive	inactive	inactive	inactive	inactive	inactive	inactive	inactive	inactive	inactive	inactive	–	–
S=c1[nH][nH]c(=S)s1	inactive	inactive	inactive	inactive	inactive	inactive	inactive	inactive	inactive	inactive	inactive	inactive	inactive	inactive	inactive	–	inactive	inactive	inactive	–
CCCCC(CC)CN (stereo not drawn)	inactive	inactive	inactive	inactive	inactive	inactive	inactive	inactive	inactive	inactive	inactive	inactive	inactive	inactive	–	inactive	inactive	inactive	inactive	–
O=C1c2ccccc2C(=O)C1(O)O	inactive	61.4 µM (active)	inactive	inactive	inactive	inactive	inactive	36.5 µM (active)	inactive	inactive	36.5 µM (active)	inactive	inactive	inactive	–	–	inactive	inactive	inactive	–
Cc1ccccc1CCO	inactive	inactive	inactive	inactive	inactive	inactive	inactive	inactive	inactive	inactive	inactive	inactive	inactive	–	inactive	inactive	inactive	inactive	inactive	–
O=C(O)c1ccc2cc(O)ccc2c1	inactive	inactive	inactive	inactive	inactive	inactive	inactive	inactive	inactive	inactive	inactive	inactive	–	inactive	–	–	inactive	inactive	inactive	inactive
CC1CCCCC1	inactive	inactive	inactive	inactive	inactive	inactive	inactive	inactive	inactive	inactive	inactive	inactive	–	inactive	inactive	inactive	inactive	inactive	inactive	inactive
CC[C@H](NC(=O)c1cc(F)ccc1NS(=O)(=O)c1cccc2cccnc12)c1ccccc1	inactive	inactive	inactive	inactive	inactive	inactive	inactive	inactive	inactive	inactive	inactive	inactive	–	inactive	–	–	–	inactive	inactive	inactive
CN(C)CCn1nnnc1SCC1=C(C(=O)O)N2C(=O)[C@@H](NC(=O)Cc3csc(N)n3)[C@H]2SC1	inactive	inactive	inactive	inactive	inactive	inactive	inactive	inactive	inactive	inactive	inactive	inactive	–	inactive	inactive	inactive	inactive	inactive	inactive	inactive
OCCN(CCO)c1cccc(Cl)c1	inactive	inactive	inactive	inactive	inactive	inactive	inactive	inactive	inactive	inactive	inactive	inactive	–	inactive	inactive	inactive	inactive	inactive	inactive	inactive
CCOC(=O)OCC/C(SC(=O)OCC)=C(\C)N(C=O)Cc1cnc(C)nc1N	inactive	inactive	inactive	inactive	inactive	inactive	inactive	inactive	inactive	inactive	inactive	inactive	–	inactive	inactive	inactive	inactive	–	–	inactive
O=S1(=O)c2cccc3cccc(c23)N1CCCN1CCN(c2ccc(F)cc2)CC1	inactive	inactive	inactive	inactive	inactive	inactive	inactive	inactive	inactive	inactive	inactive	inactive	inactive	–	inactive	–	33.5 µM (active)	–	inactive	–
CCCC(=O)C(CC)Sc1ccoc1C (stereo not drawn)	inactive	inactive	inactive	inactive	inactive	inactive	inactive	inactive	inactive	inactive	inactive	inactive	–	inactive	inactive	–	inactive	inactive	inactive	inactive
Nc1ccc(C(=O)OCC(O)CO)cc1 (stereo not drawn)	inactive	inactive	inactive	inactive	inactive	inactive	inactive	inactive	inactive	inactive	inactive	inactive	–	inactive	inactive	inactive	inactive	inactive	inactive	inactive

From PubChem BioAssay (Tox21)
